ChEMBL document CHEMBL3988442, “University of Dundee, Small-Polar-MMV Screening Library” (2021)
Screen size: about 48,000 compounds; about 13,000 (27%) showed an effect of 50% or more. This is one part of the list.

The compounds below were run on Wolbachia pipientis (assay: Anti-Wolbachia Cell-Based Screen). Conditions: 5 µM.
Assay type: functional
Set-up: scale not given: in the data most compounds retested in dose-response had high values

Compound	Percent Effect
CS(=O)(=O)NCCCSCc1cccc2cccnc12	-10.2%
Cc1cscc1C(=O)Nc1cncnc1N(C)C	-5.667%
Cc1nccn1-c1cncc(C2CCCN2Cc2ccccc2)n1 (stereo not drawn)	97.46%
CCCN1CCC(C(=O)NCCN(CC)c2ccccc2C)CC1	6.668%
Cc1cc(N2CCN(Cc3nccn3C)CC2)cc(C)n1	-5.748%
Cc1nc(CCC(=O)NC2CCC2)cc(C2CCCNC2)n1 (stereo not drawn)	108.9%
CCOc1cccc(CNCc2ccc(NC(=O)NC(C)C)cc2)c1	132%
CCCc1cc(N(CCOC)CC(F)F)n2ncnc2n1	-3.752%
Cc1ccccc1C(CC(=O)NCc1n[nH]c(N)n1)c1ccccc1 (stereo not drawn)	-7.585%
CN(C)C(=O)C1CN(Cc2ccsc2)CCN(S(C)(=O)=O)C1 (stereo not drawn)	92.25%
Cc1[nH]ncc1C(=O)N1CCN(CC(O)C(C)(C)C)CC1 (stereo not drawn)	6.282%
Cc1cc(N2CCCC(N(C)C)C2)n2nccc2n1 (stereo not drawn)	14.85%
CN(Cc1cnn(C)c1)C(=O)NCc1csc(Br)c1	2.853%
CN(C)S(=O)(=O)c1ccc(OCCNCCn2cccn2)cc1	11.92%
Cc1cccc(C(=O)N2CCN(S(C)(=O)=O)[C@@H](C)C2)c1C	-0.07044%
CNC(=O)C1CCCCN1C(=O)Cc1csc(-c2ccc(C)o2)n1 (stereo not drawn)	7.331%
COc1ccc(CN2CCC3(CC2)CN(c2ccccn2)CCO3)cc1.O=C(O)C(F)(F)F.O=C(O)C(F)(F)F	-0.9926%
CCC(CC)NCC(c1ccccn1)N1CCOCC1 (stereo not drawn)	8.316%
CC(=O)N1CCc2ncn(C)c2C1C(=O)N1CCCC1.O=C(O)C(F)(F)F (stereo not drawn)	-4.032%
CC(CNC(=O)N1CCN(Cc2ccon2)CC1)Cc1cccs1 (stereo not drawn)	-18.64%
Cc1noc(C)c1CN(C)C(=O)NC(C)c1cccs1 (stereo not drawn)	-8.281%
CC1(c2ccccc2)CCC(=O)N(CCN2CCOC2=O)C1 (stereo not drawn)	-0.3831%
Cc1nn(C)c2c(=O)n(CC(=O)Nc3cc(Cl)cc(Cl)c3)nnc12	4.089%
CCC(CC)NC(=O)c1cccnc1-n1cccn1	10.93%
O=C(c1cccc(CNS(=O)(=O)c2ccccc2F)c1)N1CCCC1	1.767%
COCC1COCCC12CCN(S(=O)(=O)c1ccccc1C)CC2 (stereo not drawn)	121.7%

Compound	Percent Effect
CCn1cc(CN2CCCN(C(=O)CCc3ccccc3)CC2)cn1	96.36%
Cn1c(Cn2ccnc2)nnc1C1CCCN(C2CCCCC2)C1 (stereo not drawn)	-3.14%
Cn1cc(C(NCCc2ccccn2)c2cccc(F)c2)cn1 (stereo not drawn)	-5.902%
Cc1ccc(CN2CCC3(CC2)CC(c2cccnc2)C(=O)N3C)o1.O=C(O)C(F)(F)F.O=C(O)C(F)(F)F (stereo not drawn)	111.7%
CN(Cc1nc2c(cnn2C)c(=O)[nH]1)Cc1ccco1	90.92%
O=C(Cc1cccs1)NCC1(O)CCSC1 (stereo not drawn)	0.8903%
Cc1cc(C(=O)NC2(C#N)CCSCC2)n(C)n1	-9.689%
Cc1[nH]ccc1C(=O)N[C@H]1CN(S(C)(=O)=O)C[C@@H]1C1CC1	3.151%
O=C(C1CC=CC1)N1CCC2(CCN(Cc3cccc(F)c3)CC2)C1	0.9808%
Cc1nc(CN2CCCC(CCc3ccc(F)cc3F)C2)c[nH]1 (stereo not drawn)	10.82%
CC(C)(C)c1nc2cc(NC(=O)Cn3ccc(=O)[nH]c3=O)ccc2o1	-2.056%
CCC(=O)NCC(=O)N(C)C(c1ccc(Cl)cc1)c1cccnc1 (stereo not drawn)	138.5%
CCN(CC)C1CCN(c2nccc(C3CCCC3)n2)C1 (stereo not drawn)	2.281%
COc1ccc(Cl)cc1NC(=O)CNc1ccn(CC(N)=O)n1	12.03%
Cc1csc(N(C)C(=O)C(c2c(F)cccc2Cl)N(C)C)n1 (stereo not drawn)	1.249%
CS(=O)(=O)NC[C@H]1Cn2c(-c3ccc(F)cc3)cnc2CO1	-20.98%
CC(C)CNC(=O)Cn1cc(C(N)=O)c(-c2ccccc2)n1	7.305%
CCCC(=O)NC(C)(C)Cc1ccccc1OC	8.655%
COc1cc(N2C[C@H]3CN(CCN4CCCC4)C(=O)[C@H]3C2)ncn1	-15.15%
CCOc1ncccc1CNCc1c(C(C)C)nn(C)c1N(C)C	98.21%
Cn1cnc(-c2nc(C(=O)NCC3CCCO3)c3ccccn23)c1 (stereo not drawn)	-2.484%
CC(C1CC1)N(C(=O)CNc1ccc(C#N)cc1)C1CC1 (stereo not drawn)	-11.75%
Cc1noc(C2CCCN(C(=O)c3ccc(Br)cc3F)C2)n1 (stereo not drawn)	4.795%
COc1cc(CNC2CCc3nc(C)nn3C2)cc2c1OCO2 (stereo not drawn)	104.6%
CN(Cc1cscn1)C1CCCN(Cc2noc(C3CC3)n2)C1 (stereo not drawn)	3.354%
CC(C)n1nc2c(cc1=O)CN(CC1CCCCO1)CC2 (stereo not drawn)	3.458%

Compound	Percent Effect
CCn1cc(NC(=O)NCC(O)CN2CCc3ccccc3C2)cn1 (stereo not drawn)	9.53%
NC(=O)CN1CCC2(CC1)CC(=O)c1ccc3ccccc3c1O2	103.8%
COc1cccc(N2CCN(C(=O)C(O)CC(C)C)CC2=O)c1 (stereo not drawn)	12.91%
CC(CCCC(C)(C)O)Nc1ccc(-c2nccn2C)nn1 (stereo not drawn)	6.201%
CCOCCCNc1ncc(-c2onc(C)c2C)c(-c2ccco2)n1	100.1%
CCN(CC)CCNC(=O)C(C)OCC(F)(F)F (stereo not drawn)	-16.45%
COc1ccc2c(c1)CN(Cc1ccco1)C(=O)CCN2CC(C)(C)O	126.9%
c1cc(CCNc2ncnc3c2CCN(Cc2ccoc2)CC3)ccn1	-12.64%
Cc1ccccc1CC1(CO)CCCN(c2ncnc3sccc23)C1 (stereo not drawn)	23.07%
COCC(=O)N1CCOC(c2ccc(N(C)C)cn2)C1 (stereo not drawn)	108.5%
COC1CCC(N(C)c2ccnc(N(C)C)n2)CC1 (stereo not drawn)	2.902%
COc1ncc(CN2C[C@@H]3C[C@@H](O)CN3C[C@@H]2Cc2ccccc2)cn1	106.8%
CC(C)n1cnc(-c2nc(C(=O)N3CCN(C)CC3)c3ccccn23)c1	2.747%
CC(=O)N1N=C(c2cccs2)OC1C(=O)Nc1ccc(C)cc1 (stereo not drawn)	119.7%
CCOC(=O)CNC(=O)C1CN(C(=O)c2cnccn2)C1	12.27%
CCOCC1CN(C(=O)c2cnoc2C)Cc2cn(C)nc21.O=C(O)C(F)(F)F (stereo not drawn)	-24.2%
COc1ccnc(N(C)Cc2ccccc2O)n1	-0.8473%
COc1ccccc1OCc1cc(C(=O)N2CC(O)C2)n[nH]1	-12.52%
CCn1cc(N)c(C(=O)NCc2cnn(C)c2)n1	-9.614%
CC1CN(Cc2cccc(CNC3CCCC3)c2)CCO1 (stereo not drawn)	2.611%
Cc1cn2c(n1)CCC(NC(=O)CCn1cncn1)C2 (stereo not drawn)	-7.204%
CN(C)CCOCC1CN(C(=O)c2ccsc2)Cc2ccnn2C1.O=C(O)C(F)(F)F.O=C(O)C(F)(F)F (stereo not drawn)	-7.951%
Cc1cccc(N2CC[C@H]3[C@H]2CCN3C(=O)c2cnn(C)c2)n1	8.202%
Cc1noc(C[C@@H]2COC[C@H]3CN(S(C)(=O)=O)C[C@@H]23)n1	-1.05%
O=C(CCN1CCOC(C(F)(F)F)C1)NCc1cccc(Cl)c1 (stereo not drawn)	-5.951%
N#CCCN(c1ccccc1)S(=O)(=O)CC1CCCCO1 (stereo not drawn)	-2.973%

Compound	Percent Effect
O=C(c1ccoc1)N1CCn2nc(CN3CCSCC3)cc2C1	-1.758%
O=C(NCCO)NCC(c1ccccc1)N1CCc2sccc2C1 (stereo not drawn)	12.78%
Cc1ccc(CNC(c2ccccc2)c2nccn2C)cc1C (stereo not drawn)	-2.774%
O=C(O)C(F)(F)F.O=C(c1ccncc1)N1CCCC2(COCCN(c3ccccc3)C2)C1 (stereo not drawn)	3.35%
O=C(C1CCOC1)N1CC2(CCN(c3ccccc3)C2)C1 (stereo not drawn)	126.5%
N#CC1COCCN1C(=O)c1ccc2cc[nH]c2c1 (stereo not drawn)	87.5%
CC(C)OCc1ncn2c1CN(Cc1nccs1)CCC2.O=C(O)C(F)(F)F	19.89%
COCC(=O)N1Cc2ccnn2CC(COCCN(C)C)C1.O=C(O)C(F)(F)F.O=C(O)C(F)(F)F (stereo not drawn)	-12.14%
NC1(C(=O)N2CCC(c3cc(-c4ccccc4Cl)n[nH]3)CC2)CCC1	-26.69%
CCOc1ccc(C(=O)N2CCCC2c2cnn(C)c2)cn1 (stereo not drawn)	110.2%
Cc1ccc(N2CCO[C@H]3[C@H](OCC(=O)N4CCCC4)CC[C@@H]32)cc1.O=C(O)C(F)(F)F	-12.38%
CCn1c(C)nnc1SCCNc1nc(C)nc2c1cnn2C	-4.457%
Cc1noc(C)c1CN(C)C(=O)c1ccc(NC2CC2)nc1	-0.4037%
CC(C)CN1CC(O)CN(S(=O)(=O)c2ccccc2)CC1=O (stereo not drawn)	100.2%
O=C(O)C(F)(F)F.O=C([C@H]1CCCO1)N1CCCC2(COCCN(c3ccccc3)C2)C1 (stereo partly drawn)	121.5%
CCNC(c1ccc(C)cc1)c1cccnc1 (stereo not drawn)	100.9%
CC(NCc1nnc2n1CCCC2)C(=O)N1CCc2sccc2C1 (stereo not drawn)	124.2%
CC(C)Oc1ncccc1CNC(=O)C1CCCN(C(=O)C2CC2)C1 (stereo not drawn)	-12.74%
CC(=O)c1cc(Br)cc(F)c1OCC(=O)NC1CC1	100.7%
Cc1nccnc1N1C[C@H](NC(=O)CNS(C)(=O)=O)[C@@H](C2CC2)C1	-53.3%
O=C(Cc1cccs1)NCC1(O)CCSCC1	3.486%
CCC(C)N(Cc1cccnc1)Cc1cc2c(cc1Cl)OCO2 (stereo not drawn)	-26.91%
COc1ccc2cc(CN(C)C(C)c3nc(C4CC4)no3)ccc2c1 (stereo not drawn)	6.729%
CCc1ccccc1OC1CN(C(=O)CN(C)Cc2cccnc2)C1	-4.322%
Cn1nc(C2CCCN(Cc3ccc(F)cc3F)C2)c2nccnc21 (stereo not drawn)	118.1%
